{"source": "the supplement of paper PMC6555819"}
{"test_system": "RARb homodimer (NR concentration 270 nM)", "assay": "PBM binding z-score (relative to random genomic background probes); higher = stronger binding; sequences stand for … in GC…GCGATTGACAGCGTAGAATGAAGG", "method_in_brief": "(§1)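 For binding z-scores, the reference was random background probes on custom Agilent 4×180K protein-binding microarrays. These arrays were incubated 1 h with ligand-free nuclear receptor dimers in PBS pH 7.4, 2% milk, 0.02% Triton X-100, 1 mM DTT, 0.2 mg/mL BSA and 0.4 mg/ml salmon testes DNA. Fluorescence was scanned after antibody detection of each partner (one per run) and regression-normalized.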"}
{"sequence": "TCTAGTTGGTAAAAGGTCACACACTCGAAATGCG", "PBM binding z-score": 5.28}
{"sequence": "GATACAGGGTCAGCTAGAGGCCGGAGTATGGAAA", "PBM binding z-score": 3.18}
{"sequence": "GGAACGAGGGCAAAGTTAATAGCATCTGTCGACG", "PBM binding z-score": 1.24}
{"sequence": "CCTACTGGGCCATTCAGAGTTCATTGATCATATG", "PBM binding z-score": 2.64}
{"sequence": "ACTACAGGGTCATCGTAGGCCAGAGTACGCACAG", "PBM binding z-score": 3.45}
{"sequence": "CGAACTAGGTCAATGACAGGACAGTGAATAGTAA", "PBM binding z-score": 2.71}
{"sequence": "ATATGTAGGTTACATCCGGGTCATTCAAGCTATG", "PBM binding z-score": 2.89}
{"sequence": "CAAACTAGGTCACGGAGGTCAAAGTCCGTGCGTA", "PBM binding z-score": 5.44}
{"sequence": "GGAACCAGGGCATTCGAGTTGATAGCATGGCGAT", "PBM binding z-score": 1.54}
{"sequence": "TCTACTTGGTCAAAGGTCACACACTCGAAATGCG", "PBM binding z-score": 5.11}
{"sequence": "AGAACGAGGGCACGCTGAGTTGATAGTAGAGTAG", "PBM binding z-score": 1.25}
{"sequence": "CCTTACGGGTCACTGACAGGTTATATCATTTGGA", "PBM binding z-score": 3.45}
{"sequence": "ATATCTAGGTAAAGATAGTTCAGTGAATGCAAAT", "PBM binding z-score": 0.985}
{"sequence": "AGAACGAGGGCACGCCGAGTTGATAGCAGAGTAG", "PBM binding z-score": 1.2}
{"sequence": "TCATATAGGTAAAAGGTGAAAGGCGGTGTGGTAA", "PBM binding z-score": 1.54}
{"sequence": "AGTATGAGGTTATTAAGATCAGGGAATTGCGGTC", "PBM binding z-score": 1.18}
{"sequence": "ATATGTATGTTACATCCGGGTCATTCAGGCTATG", "PBM binding z-score": 2.37}
{"sequence": "CCTAGCAGGCAAATCTGGGTCACTCAAGGCTTGA", "PBM binding z-score": 1.85}
{"sequence": "CCTACTGAGCCACGAAAGGTCATTGATTCAGTGA", "PBM binding z-score": 4.59}
{"sequence": "CGTCCAAGGTCATAGGTCAGTGAAGAGATGACGG", "PBM binding z-score": 4.84}
{"sequence": "GGAACGAGGGCATTCGAGTTGATAGCCTGGCGAT", "PBM binding z-score": 0.74}
{"sequence": "CCTAGTTGGTCAGTAGGTCACACACCGGATATGA", "PBM binding z-score": 3.59}
{"sequence": "TAGCCTCGGTCATGCGGGCCAGTATAGTGTCGGC", "PBM binding z-score": 1.58}
{"sequence": "ATATGTAGGTTAGCTGGGGTTATTCAGACTAGGC", "PBM binding z-score": 1.42}
{"sequence": "CATACAGGGTCAGCTATGCCAGAGTAGGGACGGC", "PBM binding z-score": 2.98}
{"sequence": "TCATATAGGTAAATGCTAGGTGAAAATCCGATCT", "PBM binding z-score": 0.208}
{"sequence": "ATCTCTGGGTAAAGATAGTTCAGTGAATGCAAAT", "PBM binding z-score": 1.1}
{"sequence": "CGATCTAGGTCAGAACAGGACAGTGAAGGATGAT", "PBM binding z-score": 1.97}
{"sequence": "AGAATAAGGTTACCAAAGATCAGGGAAACGCTTG", "PBM binding z-score": 1.1}
{"sequence": "TGAATGAGGTTATAAGATCCGGGAACGTTGCAAA", "PBM binding z-score": 0.199}
{"sequence": "ATCTCTAGGAAACCAAGTTCAGTGAATGCCGAAC", "PBM binding z-score": 1.32}
{"sequence": "TCTTATAGATCAAGCAGGTTAAGAAAGCCTGAGT", "PBM binding z-score": 0.27}
{"sequence": "TCTAGCAGGCCAGAGGGTCTCTCAAGAGGTACGG", "PBM binding z-score": -0.406}
{"sequence": "GCTGCAAGGTCAGGTTGGTCAGCTAACGGGTACG", "PBM binding z-score": 3.9}
{"sequence": "CAGCTTAGGTCAGGGCCAGTATAGGAGGAACGTT", "PBM binding z-score": 2.93}
{"sequence": "GCATGTAGATCAAGGTTAAGAAAGACTAAGCTAA", "PBM binding z-score": -0.0945}
{"sequence": "ATCTCTAGGTAACCAAGTGCAGTGAATGCCGAAC", "PBM binding z-score": 0.232}
{"sequence": "CCTACTGGTCCAAAAAGGTCATTGATGCCGATAA", "PBM binding z-score": 4.58}
{"sequence": "CCTATTAGTCGACCATAAGGGCAACCGAAGCTCG", "PBM binding z-score": 1.55}
{"sequence": "CCGACTGGGGCATAAGGTTATCATAAGCCAGCCC", "PBM binding z-score": 1.53}
{"test_system": "RARg:RXRa (NR concentration 270 nM, RXRa partner concentration 90 nM)", "assay": "PBM binding z-score (relative to random genomic background probes); higher = stronger binding; sequences stand for … in GC…GCGATTGACAGCGTAGAATGAAGG", "method_in_brief": "as §1"}
{"sequence": "TCTAGTTGGTAAAAGGTCACACACTCGAAATGCG", "PBM binding z-score": 6.21}
{"sequence": "GATACAGGGTCAGCTAGAGGCCGGAGTATGGAAA", "PBM binding z-score": 5.66}
{"sequence": "GGAACGAGGGCAAAGTTAATAGCATCTGTCGACG", "PBM binding z-score": 1.77}
{"sequence": "CCTACTGGGCCATTCAGAGTTCATTGATCATATG", "PBM binding z-score": 2.54}
{"sequence": "ACTACAGGGTCATCGTAGGCCAGAGTACGCACAG", "PBM binding z-score": 5.52}
{"sequence": "CGAACTAGGTCAATGACAGGACAGTGAATAGTAA", "PBM binding z-score": 4.32}
{"sequence": "ATATGTAGGTTACATCCGGGTCATTCAAGCTATG", "PBM binding z-score": 3.76}
{"sequence": "CAAACTAGGTCACGGAGGTCAAAGTCCGTGCGTA", "PBM binding z-score": 7.06}
{"sequence": "GGAACCAGGGCATTCGAGTTGATAGCATGGCGAT", "PBM binding z-score": 1.05}
{"sequence": "TCTACTTGGTCAAAGGTCACACACTCGAAATGCG", "PBM binding z-score": 7.2}
{"sequence": "AGAACGAGGGCACGCTGAGTTGATAGTAGAGTAG", "PBM binding z-score": 1.99}
{"sequence": "CCTTACGGGTCACTGACAGGTTATATCATTTGGA", "PBM binding z-score": 5.75}
{"sequence": "ATATCTAGGTAAAGATAGTTCAGTGAATGCAAAT", "PBM binding z-score": 0.606}
{"sequence": "AGAACGAGGGCACGCCGAGTTGATAGCAGAGTAG", "PBM binding z-score": 1.96}
{"sequence": "TCATATAGGTAAAAGGTGAAAGGCGGTGTGGTAA", "PBM binding z-score": 1.65}
{"sequence": "AGTATGAGGTTATTAAGATCAGGGAATTGCGGTC", "PBM binding z-score": 1.27}
{"sequence": "ATATGTATGTTACATCCGGGTCATTCAGGCTATG", "PBM binding z-score": 1.63}
{"sequence": "CCTAGCAGGCAAATCTGGGTCACTCAAGGCTTGA", "PBM binding z-score": 1}
{"sequence": "CCTACTGAGCCACGAAAGGTCATTGATTCAGTGA", "PBM binding z-score": 4.56}
{"sequence": "CGTCCAAGGTCATAGGTCAGTGAAGAGATGACGG", "PBM binding z-score": 6.97}
{"sequence": "GGAACGAGGGCATTCGAGTTGATAGCCTGGCGAT", "PBM binding z-score": 0.929}
{"sequence": "CCTAGTTGGTCAGTAGGTCACACACCGGATATGA", "PBM binding z-score": 3.58}
{"sequence": "TAGCCTCGGTCATGCGGGCCAGTATAGTGTCGGC", "PBM binding z-score": 1.57}
{"sequence": "ATATGTAGGTTAGCTGGGGTTATTCAGACTAGGC", "PBM binding z-score": 1.54}
{"sequence": "CATACAGGGTCAGCTATGCCAGAGTAGGGACGGC", "PBM binding z-score": 4.2}
{"sequence": "TCATATAGGTAAATGCTAGGTGAAAATCCGATCT", "PBM binding z-score": 0.578}
{"sequence": "ATCTCTGGGTAAAGATAGTTCAGTGAATGCAAAT", "PBM binding z-score": 0.61}
{"sequence": "CGATCTAGGTCAGAACAGGACAGTGAAGGATGAT", "PBM binding z-score": 2.2}
{"sequence": "AGAATAAGGTTACCAAAGATCAGGGAAACGCTTG", "PBM binding z-score": 2.06}
{"sequence": "TGAATGAGGTTATAAGATCCGGGAACGTTGCAAA", "PBM binding z-score": 1.19}
{"sequence": "ATCTCTAGGAAACCAAGTTCAGTGAATGCCGAAC", "PBM binding z-score": 0.329}
{"sequence": "TCTTATAGATCAAGCAGGTTAAGAAAGCCTGAGT", "PBM binding z-score": 0.242}
{"sequence": "TCTAGCAGGCCAGAGGGTCTCTCAAGAGGTACGG", "PBM binding z-score": -0.564}
{"sequence": "GCTGCAAGGTCAGGTTGGTCAGCTAACGGGTACG", "PBM binding z-score": 4.56}
{"sequence": "CAGCTTAGGTCAGGGCCAGTATAGGAGGAACGTT", "PBM binding z-score": 3.26}
{"sequence": "GCATGTAGATCAAGGTTAAGAAAGACTAAGCTAA", "PBM binding z-score": 0.235}
{"sequence": "ATCTCTAGGTAACCAAGTGCAGTGAATGCCGAAC", "PBM binding z-score": 0.129}
{"sequence": "CCTACTGGTCCAAAAAGGTCATTGATGCCGATAA", "PBM binding z-score": 4.42}
{"sequence": "CCTATTAGTCGACCATAAGGGCAACCGAAGCTCG", "PBM binding z-score": 0.761}
{"sequence": "CCGACTGGGGCATAAGGTTATCATAAGCCAGCCC", "PBM binding z-score": 1.8}
